Records with an inconclusive call do not appear. Calls of active or inactive are those of the source. How the source made its calls: active means hit-call score of the fitted dose curve at least 0.9, where 1 is the maximum; inconclusive means response in the unintended direction; inactive means score below 0.9.
Experiments:
[1] = target: Type-1 angiotensin II receptor (Homo sapiens) (UniProt P30556); assay: NVS_GPCR_hAT1: NovaScreen (NVS) G Protein-Coupled Receptor Assay for human Angiotensin II receptor type 1 (AT1) (AID 2283263)
Type-1 angiotensin II receptor (Homo sapiens), sequence (P30556 whole entry, looked up): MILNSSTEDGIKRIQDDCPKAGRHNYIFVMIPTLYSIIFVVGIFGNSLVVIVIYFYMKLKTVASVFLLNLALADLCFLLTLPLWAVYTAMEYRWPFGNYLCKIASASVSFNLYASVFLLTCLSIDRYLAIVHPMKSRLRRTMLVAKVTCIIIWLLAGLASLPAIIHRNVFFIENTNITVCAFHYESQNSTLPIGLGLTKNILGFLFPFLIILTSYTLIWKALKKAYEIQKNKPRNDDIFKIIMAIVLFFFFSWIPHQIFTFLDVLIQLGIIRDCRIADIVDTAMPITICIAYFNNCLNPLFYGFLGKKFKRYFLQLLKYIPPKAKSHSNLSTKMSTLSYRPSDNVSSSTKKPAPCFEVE
Outline: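 Membranes from KAN-TS cells; radioligand competitive displacement, 3 h, filtration and scintillation counting. Single-point duplicate screen at 25 uM, then concentration-response up to 50 uM for hits; loss of signal fitted versus DMSO.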

[2] = target: human Endothelin Receptor Type A (ETA), EDNRA (gene 1909) (UniProt P25101); assay: NVS_GPCR_hETA: NovaScreen (NVS) G Protein-Coupled Receptor Assay for human Endothelin Receptor Type A (ETA) (AID 2283265)
human Endothelin Receptor Type A (ETA), EDNRA (gene 1909), sequence (P25101 whole entry, looked up): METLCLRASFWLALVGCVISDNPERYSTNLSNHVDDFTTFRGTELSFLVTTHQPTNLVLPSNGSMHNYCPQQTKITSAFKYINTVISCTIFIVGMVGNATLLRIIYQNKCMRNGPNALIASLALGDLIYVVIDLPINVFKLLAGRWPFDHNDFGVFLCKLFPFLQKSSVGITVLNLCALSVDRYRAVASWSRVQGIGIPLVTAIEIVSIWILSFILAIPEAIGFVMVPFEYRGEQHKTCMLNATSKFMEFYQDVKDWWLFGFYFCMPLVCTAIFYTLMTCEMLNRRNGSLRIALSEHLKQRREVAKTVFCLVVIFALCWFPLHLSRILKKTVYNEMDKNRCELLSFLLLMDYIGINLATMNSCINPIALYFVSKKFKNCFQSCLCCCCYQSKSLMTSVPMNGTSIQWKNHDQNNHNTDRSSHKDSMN
Experimental: NVS_GPCR_hETA is a biochemical, single-readout assay that uses extracted gene-proteins from Human neuroblastoma cells (SH-SY5Y) in a cell-free assay. Measurements were taken 3 hours after chemical dosing in a 96-well plate.NVS_GPCR_hETA is one of one assay component(s) measured or calculated from the NVS_GPCR_hETA assay. It is designed to make measurements of radioligand binding, a form of binding reporter, as detected with scintillation counting signals by Filter-based radiodetection technology.Data from the assay component NVS_GPCR_hETA was analyzed into 1 assay endpoint. This assay endpoint, NVS_GPCR_hETA, was analyzed in the positive analysis fitting direction relative to DMSO as the negative control and baseline of activity. […] Furthermore, this assay endpoint can be referred to as a primary readout, because the performed assay has only produced 1 assay endpoint. […]
Binding assays used specific radioligands (tritiated, iodinated) with non-radioactive competitive displacement ligands in agonist or antagonist protocols (as indicated) and various reference compounds and inhibitors to titrate specific binding to receptors and transporters. Most enzyme assays (CYPs, kinases, phosphatases, proteases, HDACs) used recombinant protein and specific substrates (fluorescence mostly, some colorimetric and radioactive) and inhibitors, followed by a biochemical separation of substrate and product. […]

[3] = target: human Endothelin Receptor Type B (ETB), EDNRB (gene 1910) (UniProt P24530); assay: NVS_GPCR_hETB: NovaScreen (NVS) G Protein-Coupled Receptor Assay for human Endothelin Receptor Type B (ETB) (AID 2283267)
human Endothelin Receptor Type B (ETB), EDNRB (gene 1910), sequence (P24530 whole entry, looked up): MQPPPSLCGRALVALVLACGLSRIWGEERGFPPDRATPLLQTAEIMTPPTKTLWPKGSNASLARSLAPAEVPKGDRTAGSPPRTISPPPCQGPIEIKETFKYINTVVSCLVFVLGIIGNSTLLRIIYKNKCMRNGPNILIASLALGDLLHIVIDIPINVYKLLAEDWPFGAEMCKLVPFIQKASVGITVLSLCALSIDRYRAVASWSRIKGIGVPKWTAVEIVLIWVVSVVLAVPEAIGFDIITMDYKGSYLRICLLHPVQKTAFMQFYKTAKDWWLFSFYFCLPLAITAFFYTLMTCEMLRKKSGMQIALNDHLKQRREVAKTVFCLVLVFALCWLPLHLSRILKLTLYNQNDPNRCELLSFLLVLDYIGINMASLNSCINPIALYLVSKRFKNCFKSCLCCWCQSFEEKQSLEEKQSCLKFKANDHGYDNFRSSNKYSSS
Outline: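 Human astrocytoma cell membranes; radioligand competitive binding read by filter scintillation counting 4 hours after dosing. Single-concentration duplicate screen at 25 uM, then singleton concentration-response up to 50 uM; loss of signal versus DMSO.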

With `CCCCC(CC)COC(=O)CC(C(=O)OCC(CC)CCCC)S(=O)(=O)O` (stereo not given) the AC50 [1] was 17700 nM (active).
In the case of `CCCCc1ccc2c(n1)[C@@H](c1ccc(OC)cc1C[C@H](C)C(=O)O)[C@H](C(=O)O)[C@H]2c1ccc2c(c1)OCO2`, the AC50 [2] is reported as 4.72 nM (active) and the AC50 [3] is reported as 3.61 nM (active).
`NCC1(Cc2noc(=O)[nH]2)CCCCC1` was tested, and the outcome [2] was “inactive” and the outcome [3] was “inactive”.
